In the supplement of paper PMC6555819:

The sequences below were run on RXRa homodimer (NR concentration 180 nM) (assay: PBM binding z-score (relative to random genomic background probes); higher = stronger binding; sequences stand for … in GC…GCGATTGACAGCGTAGAATGAAGG).
Outline: (§1)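 Random background probes are the reference for binding z-scores. These scores derive from regression-normalized fluorescence on custom Agilent 4×180K protein-binding microarrays incubated 1 h with ligand-free nuclear receptor dimers. Binding was detected with antibodies against each partner (one per run).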

How did the PBM binding z-score turn out when TCTTGTAGATCAATAGAGGTCAAGAAAGTGCGCT was run?
Its PBM binding z-score is 4.46.

How did the PBM binding z-score turn out when CCTTACGGGTCACTCCAGGTTATAACATCGGAGT was run?
The PBM binding z-score was 4.36.

How did the PBM binding z-score turn out when TCTTGTAGATCAAAAGTTAAGAAAGCCGAAGCCT was run?
The PBM binding z-score was 0.126.

How did the PBM binding z-score turn out when TAGCCTAGGTCATGCGGGCCAGTATGGTGTCGGC was run?
The PBM binding z-score was 3.23.

CGTCCAAGGTCAATGCTAGGTGAGTGAAAGCATT was tested. Which PBM binding z-score did it give?
The PBM binding z-score was 4.73.

How did the PBM binding z-score turn out when TAGCCTGGGTCATTGGGCCAGTATAGTACGCATC was run?
The PBM binding z-score was 3.04.

TCTTGTAGATCAACAGAAGGTTAAGAAAGATCGA was tested. Which PBM binding z-score did it give?
The PBM binding z-score was 1.02.

How did the PBM binding z-score turn out when CGAACTAGGTCATCCAGGAAAGTGAATACATTGA was run?
The PBM binding z-score was 3.11.

Which PBM binding z-score does the source give for ATCTCTAGGTAACTAAGTTCAGTGAATGCCGAAC here?
Its PBM binding z-score is 0.699.

For CCTGCTAGGTGAATGGTCAGCTAAAGCAGCTCGC, which PBM binding z-score is on record?
The PBM binding z-score was -0.237.

Which PBM binding z-score does the source give for TCATATAGGTAAATGCTAGGTGGAAGTCCGATCT here?
Its PBM binding z-score is 0.571.

How did the PBM binding z-score turn out when ACTAACAGGCCAAGTTTGGGTCACTCAAACAAAG was run?
Its PBM binding z-score is 0.882.

Which PBM binding z-score does the source give for GCTAGTTGGTCAGTATAAGGTCACACACCGGTCG here?
Its PBM binding z-score is 3.9.

Which PBM binding z-score does the source give for CGAACTAGGTAAGAACAGGACAGTGAAGGATGAT here?
The PBM binding z-score was -0.0524.

CCGAGCAGGTTATGGGGCATTCAGGCAACGGTGA was tested. Which PBM binding z-score did it give?
The PBM binding z-score was 0.679.

CCTACTGAGCCAAGGTCATTGATCAGTCAAAGCA was tested. Which PBM binding z-score did it give?
The PBM binding z-score was 3.23.

For TCTACTAGGTCAACGATGGTCAGCTAATCTGCTA, which PBM binding z-score is on record?
The PBM binding z-score was 3.07.

CCTTACGGGTCACGCCAGGTTATAGCATCGGAGT was tested. Which PBM binding z-score did it give?
The PBM binding z-score was 6.22.

Which PBM binding z-score does the source give for ACAGACAGGTGATGAAGGCAACTCAGGCTATCAT here?
The PBM binding z-score was 0.152.

For CCTAGTTGGTCAAGGGCACACACGCTATAGGTAC, which PBM binding z-score is on record?
The PBM binding z-score was 0.726.

Which PBM binding z-score does the source give for ACTAGCAGGCCAAATTTGGGTCACTCAAACAAAG here?
The PBM binding z-score was 0.936.

Which PBM binding z-score does the source give for CGTCCAAGGTCAATACTAGGTCAGTGAAAGCATT here?
Its PBM binding z-score is 4.84.

Which PBM binding z-score does the source give for ATACCAAGGTGATCGTGAGGTCGTGGATACTAAC here?
The PBM binding z-score was 2.04.

How did the PBM binding z-score turn out when TCATATAGGTAAACAGCTGAAAGTCCGTAAGTTA was run?
Its PBM binding z-score is 0.623.

With TCCGCTAGGTCAACGATGGTCAGCTAATCTGCTA as the sequence, how does the PBM binding z-score read?
Its PBM binding z-score is 2.23.

How did the PBM binding z-score turn out when ATCGCTAGGTAAAGATAGTTCAGTGAATGCAAAT was run?
The PBM binding z-score was -0.287.

Which PBM binding z-score does the source give for CCTCGGAGGACAACAGGAGGTCAGAGCTGCCAGA here?
The PBM binding z-score was 1.76.

For CGTCCAAGGTCATAGGAGGTAAGTGAAGACAGAT, which PBM binding z-score is on record?
The PBM binding z-score was 5.29.

How did the PBM binding z-score turn out when TCGAGAAGGTTACCAATGGGGCATTCAGCTTTCT was run?
Its PBM binding z-score is 1.86.

With CCTTACGGGTCACTGACGGGTTATAGCATTTGGA as the sequence, how does the PBM binding z-score read?
Its PBM binding z-score is 5.1.

Which PBM binding z-score does the source give for CAAACTAGGTCAATGGTCAAAGTCGAGCCAACCA here?
The PBM binding z-score was 2.95.

For GCTAGTTGGTAAGTAAAAGGTCACACACCGGTCG, which PBM binding z-score is on record?
Its PBM binding z-score is 4.99.

With TAGCCTAGTTCATGGGCCAGTATACCACGCGAAC as the sequence, how does the PBM binding z-score read?
The PBM binding z-score was 0.734.

With GCAGACAGGTGAAAAGCAGGTAACTCAGGGTGGC as the sequence, how does the PBM binding z-score read?
The PBM binding z-score was 0.348.

CGAACTAGGTTATCCAGGACAGTGAATACATTGA was tested. Which PBM binding z-score did it give?
The PBM binding z-score was 0.343.

How did the PBM binding z-score turn out when ATCTCTAGGTAACAAGTTCAGAGAAAGAGAGGAC was run?
Its PBM binding z-score is 1.04.

For GCTTACGGGTCAAAGGTTATAGCGTGAATAGAAT, which PBM binding z-score is on record?
The PBM binding z-score was 9.28.

ATACCAAGGTGATCGTGATGTCGTTGATACTAAC was tested. Which PBM binding z-score did it give?
Its PBM binding z-score is 0.28.

For CCTAGCAGGACAGGGTCACTCAAGCATTTCGCTT, which PBM binding z-score is on record?
The PBM binding z-score was 3.54.

How did the PBM binding z-score turn out when TTAATGAGGTTATAAGATCAGGGAACGTTGCAAA was run?
The PBM binding z-score was 2.13.

The sequences below were run on THRa:RXRa (NR concentration 90 nM, RXRa partner concentration 90 nM) in the same assay as above.
Outline: as §1

TCTTGTAGATCAATAGAGGTCAAGAAAGTGCGCT was tested. Which PBM binding z-score did it give?
Its PBM binding z-score is 4.17.

How did the PBM binding z-score turn out when CCTTACGGGTCACTCCAGGTTATAACATCGGAGT was run?
Its PBM binding z-score is 5.32.

With TCTTGTAGATCAAAAGTTAAGAAAGCCGAAGCCT as the sequence, how does the PBM binding z-score read?
Its PBM binding z-score is -0.34.

TAGCCTAGGTCATGCGGGCCAGTATGGTGTCGGC was tested. Which PBM binding z-score did it give?
The PBM binding z-score was 2.96.

CGTCCAAGGTCAATGCTAGGTGAGTGAAAGCATT was tested. Which PBM binding z-score did it give?
Its PBM binding z-score is 3.92.

For TAGCCTGGGTCATTGGGCCAGTATAGTACGCATC, which PBM binding z-score is on record?
Its PBM binding z-score is 1.99.

How did the PBM binding z-score turn out when TCTTGTAGATCAACAGAAGGTTAAGAAAGATCGA was run?
The PBM binding z-score was 0.733.

CGAACTAGGTCATCCAGGAAAGTGAATACATTGA was tested. Which PBM binding z-score did it give?
The PBM binding z-score was 2.77.

For ATCTCTAGGTAACTAAGTTCAGTGAATGCCGAAC, which PBM binding z-score is on record?
Its PBM binding z-score is 1.67.

With CCTGCTAGGTGAATGGTCAGCTAAAGCAGCTCGC as the sequence, how does the PBM binding z-score read?
Its PBM binding z-score is 0.283.

TCATATAGGTAAATGCTAGGTGGAAGTCCGATCT was tested. Which PBM binding z-score did it give?
The PBM binding z-score was 0.0546.

How did the PBM binding z-score turn out when ACTAACAGGCCAAGTTTGGGTCACTCAAACAAAG was run?
Its PBM binding z-score is 2.73.

GCTAGTTGGTCAGTATAAGGTCACACACCGGTCG was tested. Which PBM binding z-score did it give?
The PBM binding z-score was 4.29.

CGAACTAGGTAAGAACAGGACAGTGAAGGATGAT was tested. Which PBM binding z-score did it give?
Its PBM binding z-score is 0.664.

With CCGAGCAGGTTATGGGGCATTCAGGCAACGGTGA as the sequence, how does the PBM binding z-score read?
Its PBM binding z-score is 0.573.

CCTACTGAGCCAAGGTCATTGATCAGTCAAAGCA was tested. Which PBM binding z-score did it give?
The PBM binding z-score was 3.52.

How did the PBM binding z-score turn out when TCTACTAGGTCAACGATGGTCAGCTAATCTGCTA was run?
The PBM binding z-score was 3.2.

CCTTACGGGTCACGCCAGGTTATAGCATCGGAGT was tested. Which PBM binding z-score did it give?
Its PBM binding z-score is 5.03.

For ACAGACAGGTGATGAAGGCAACTCAGGCTATCAT, which PBM binding z-score is on record?
The PBM binding z-score was 0.815.

With CCTAGTTGGTCAAGGGCACACACGCTATAGGTAC as the sequence, how does the PBM binding z-score read?
Its PBM binding z-score is 1.09.

ACTAGCAGGCCAAATTTGGGTCACTCAAACAAAG was tested. Which PBM binding z-score did it give?
The PBM binding z-score was 2.45.

How did the PBM binding z-score turn out when CGTCCAAGGTCAATACTAGGTCAGTGAAAGCATT was run?
Its PBM binding z-score is 4.42.

For ATACCAAGGTGATCGTGAGGTCGTGGATACTAAC, which PBM binding z-score is on record?
The PBM binding z-score was 3.62.

TCATATAGGTAAACAGCTGAAAGTCCGTAAGTTA was tested. Which PBM binding z-score did it give?
Its PBM binding z-score is 0.172.

Which PBM binding z-score does the source give for TCCGCTAGGTCAACGATGGTCAGCTAATCTGCTA here?
The PBM binding z-score was 3.06.

With ATCGCTAGGTAAAGATAGTTCAGTGAATGCAAAT as the sequence, how does the PBM binding z-score read?
Its PBM binding z-score is 0.234.

Which PBM binding z-score does the source give for CCTCGGAGGACAACAGGAGGTCAGAGCTGCCAGA here?
Its PBM binding z-score is 2.89.

For CGTCCAAGGTCATAGGAGGTAAGTGAAGACAGAT, which PBM binding z-score is on record?
The PBM binding z-score was 4.6.

With TCGAGAAGGTTACCAATGGGGCATTCAGCTTTCT as the sequence, how does the PBM binding z-score read?
Its PBM binding z-score is 0.779.

CCTTACGGGTCACTGACGGGTTATAGCATTTGGA was tested. Which PBM binding z-score did it give?
Its PBM binding z-score is 2.74.

Which PBM binding z-score does the source give for CAAACTAGGTCAATGGTCAAAGTCGAGCCAACCA here?
Its PBM binding z-score is 2.56.

With GCTAGTTGGTAAGTAAAAGGTCACACACCGGTCG as the sequence, how does the PBM binding z-score read?
The PBM binding z-score was 3.48.

Which PBM binding z-score does the source give for TAGCCTAGTTCATGGGCCAGTATACCACGCGAAC here?
The PBM binding z-score was 0.187.

How did the PBM binding z-score turn out when GCAGACAGGTGAAAAGCAGGTAACTCAGGGTGGC was run?
The PBM binding z-score was 1.28.

How did the PBM binding z-score turn out when CGAACTAGGTTATCCAGGACAGTGAATACATTGA was run?
The PBM binding z-score was 2.45.

Which PBM binding z-score does the source give for ATCTCTAGGTAACAAGTTCAGAGAAAGAGAGGAC here?
The PBM binding z-score was 1.49.

For GCTTACGGGTCAAAGGTTATAGCGTGAATAGAAT, which PBM binding z-score is on record?
Its PBM binding z-score is 3.83.

With ATACCAAGGTGATCGTGATGTCGTTGATACTAAC as the sequence, how does the PBM binding z-score read?
The PBM binding z-score was 0.81.

CCTAGCAGGACAGGGTCACTCAAGCATTTCGCTT was tested. Which PBM binding z-score did it give?
Its PBM binding z-score is 3.19.

With TTAATGAGGTTATAAGATCAGGGAACGTTGCAAA as the sequence, how does the PBM binding z-score read?
Its PBM binding z-score is 2.04.
